Assay results as given in PubChem BioAssay AID1159580 (chemical genetic matrix, 2015).
Where “and” joins values, the source holds several entries; their conditions need not be identical. Identical values can stand only once. Screen size: about 5,500 compounds; about 2,000 (36%) were called active. Another 18% or so got no clear call; they are omitted. No stated cut-off is given here; in the data, active means normalized growth mostly below about 0.91 (no sharp cut-off); inconclusive means no clear call, values can overlap the other calls; inactive means mostly above about 0.92. Some of the results follow.

Assay: chemical genetic growth profiling, strain panel (AID 1159580);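 further: tested at 20 µM; growth read once vehicle control cultures reached saturation at 30 °C; 1 = growth at the plate median or of vehicle wells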
Conditions: S. cerevisiae deletion strains, growth OD

Measured: normalized growth

C[C@]12CCC3C(CC[C@H]4CC(=O)CC[C@]34C)C1CCC2=O (some centres not stated)
0.743 (active) and 0.898 (inactive): locus YJL095W, strain BCK1, stronger effect = lower value
inactive: locus YAL026C, strain drs2, stronger effect = lower value 0.949 | locus YAL030W, strain snc1, stronger effect = lower value 0.938 | locus YBL061C, strain skt5, stronger effect = lower value 0.987 | locus YBR023C, strain chs3, stronger effect = lower value 0.942 | locus YBR171W, strain sec66, stronger effect = lower value 1 | locus YBR229C, strain ROT2, stronger effect = lower value 0.964 | locus YBR231C, strain swc5, stronger effect = lower value 0.999 | locus YBR279W, strain paf1, stronger effect = lower value 0.983 | locus YCL016C, strain dcc1, stronger effect = lower value 0.94 | locus YCL029C, strain bik1, stronger effect = lower value 0.948 | locus YCL069W, strain vba3, stronger effect = lower value 0.979 | locus YCR088W, strain abp1, stronger effect = lower value 1.03 | locus YDL005C, strain med2, stronger effect = lower value 1.03 | locus YDL040C, strain nat1, stronger effect = lower value 1.03 | locus YDL074C, strain BRE1, stronger effect = lower value 0.795 | locus YDL101C, strain DUN1, stronger effect = lower value 0.978 | locus YDL185W, strain tfp1, stronger effect = lower value 0.932 | locus YDR001C, strain nth1, stronger effect = lower value 1.03 | locus YDR069C, strain doa4, stronger effect = lower value 0.942 | locus YDR101C, strain arx1, stronger effect = lower value 0.947 | locus YDR150W, strain NUM1, stronger effect = lower value 1.01 | locus YDR297W, strain sur2, stronger effect = lower value 0.939 | locus YDR334W, strain swr1, stronger effect = lower value 1.05 | locus YDR335W, strain msn5, stronger effect = lower value 0.932 | locus YEL037C, strain rad23, stronger effect = lower value 1.01 | locus YEL061C, strain CIN8 (second series), stronger effect = lower value 1.01 | locus YEL061C, strain CIN8, stronger effect = lower value 0.994 | locus YER015W, strain faa2, stronger effect = lower value 0.985 | locus YER016W, strain bim1, stronger effect = lower value 0.998 | locus YER110C, stronger effect = lower value 0.958 | locus YER111C, strain swi4, stronger effect = lower value 0.998 | locus YER155C, strain BEM2, stronger effect = lower value 1.04 | locus YER167W, strain BCK2, stronger effect = lower value 0.966 | locus YFR010W, strain ubp6, stronger effect = lower value 0.973 | locus YGL078C, strain dbp3, stronger effect = lower value 0.943 | locus YGL086W, strain mad1, stronger effect = lower value 0.971 | locus YGL167C, strain pmr1, stronger effect = lower value 1.02 | locus YGL227W, strain vid30, stronger effect = lower value 1.08 | locus YGL248W, strain PDE1, stronger effect = lower value 0.912 | locus YGL253W, strain hxk2, stronger effect = lower value 0.92 | locus YHR013C, strain ard1, stronger effect = lower value 0.978 | locus YHR027C, strain rpn1, stronger effect = lower value 0.985 | locus YHR030C, strain SLT2, stronger effect = lower value 0.974 and 0.898 | locus YHR079C, strain IRE1 (second series), stronger effect = lower value 0.991 | locus YHR079C, strain IRE1, stronger effect = lower value 0.901 | locus YHR094C, strain hxt1, stronger effect = lower value 0.997 | locus YHR129C, strain ARP1, stronger effect = lower value 0.96 | locus YHR200W, strain rpn10, stronger effect = lower value 0.928 | locus YIL073C, strain SPO22, stronger effect = lower value 0.782 | locus YIL125W, strain kgd1, stronger effect = lower value 0.989 | locus YIR030C, strain dcg1, stronger effect = lower value 0.976 | locus YJL092W, strain hpr5, stronger effect = lower value 0.978 | locus YJL115W, strain asf1, stronger effect = lower value 1.01 | locus YJL134W, strain LCB3, stronger effect = lower value 1.01 | locus YJL154C, strain vps35, stronger effect = lower value 1.03 | locus YJL168C, strain set2, stronger effect = lower value 1 | locus YJL187C, strain SWE1 (second series), stronger effect = lower value 0.92 | locus YJR043C, strain POL32, stronger effect = lower value 0.883 | locus YJR066W, strain TOR1, stronger effect = lower value 0.881 | locus YKL009W, strain mrt4, stronger effect = lower value 0.906 | locus YKL068W, stronger effect = lower value 0.989 | locus YKL085W, strain MDH1 (second series), stronger effect = lower value 0.97 | locus YKL085W, strain MDH1, stronger effect = lower value 0.97 | locus YKL160W, strain elf1, stronger effect = lower value 0.95 | locus YKL190W, strain CNB1, stronger effect = lower value 0.98 | locus YKR026C, strain gcn3, stronger effect = lower value 1.02 | locus YKR091W, strain srl3, stronger effect = lower value 1.03 | locus YLL001W, strain dnm1, stronger effect = lower value 0.942 | locus YLL041C, strain sdh2, stronger effect = lower value 1.01 | locus YLR058C, strain SHM2, stronger effect = lower value 0.958 | locus YLR102C, strain apc9, stronger effect = lower value 0.992 | locus YLR113W, strain HOG1, stronger effect = lower value 0.923 | locus YLR258W, strain gsy2, stronger effect = lower value 0.92 | locus YLR268W, strain sec22, stronger effect = lower value 0.927 | locus YLR330W, strain CHS5, stronger effect = lower value 0.95 | locus YLR342W, strain FKS1, stronger effect = lower value 0.912 | locus YLR357W, strain rsc2, stronger effect = lower value 1.08 | locus YLR370C, strain arc18, stronger effect = lower value 0.972 | locus YLR371W, strain rom2, stronger effect = lower value 0.956 | locus YLR384C, strain iki3, stronger effect = lower value 1.04 | locus YML016C, strain PPZ1, stronger effect = lower value 0.988 | locus YML124C, strain tub3, stronger effect = lower value 0.996 | locus YMR078C, strain ctf18, stronger effect = lower value 0.966 | locus YMR125W, strain sto1, stronger effect = lower value 1.02 | locus YMR129W, stronger effect = lower value 0.929 | locus YMR231W, strain pep5, stronger effect = lower value 0.99 | locus YMR307W, strain GAS1, stronger effect = lower value 0.771 | locus YNL067W, strain RPL9B, stronger effect = lower value 0.985 | locus YNL183C, strain NPR1, stronger effect = lower value 0.876 | locus YNL209W, strain ssb2, stronger effect = lower value 0.991 | locus YNL233W, strain BNI4, stronger effect = lower value 0.902 | locus YNL248C, strain rpa49, stronger effect = lower value 0.908 | locus YNL322C, strain KRE1 (second series), stronger effect = lower value 0.977 | locus YNL322C, strain KRE1, stronger effect = lower value 0.99 | locus YNR049C, strain mso1, stronger effect = lower value 1.02 | locus YOL012C, strain htz1 1.71 | locus YOL147C, strain pex11, stronger effect = lower value 0.975 | locus YOR061W, strain CKA2, stronger effect = lower value 0.923 | locus YOR069W, strain VPS5, stronger effect = lower value 1 | locus YOR070C, strain gyp1, stronger effect = lower value 0.946 | locus YOR080W, strain dia2, stronger effect = lower value 1.02 | locus YOR083W, strain WHI5, stronger effect = lower value 0.904 | locus YOR136W, strain idh2, stronger effect = lower value 0.994 | locus YOR144C, strain elg1, stronger effect = lower value 0.954 | locus YOR231W, strain MKK1, stronger effect = lower value 0.901 | locus YOR265W, strain rbl2, stronger effect = lower value 0.997 | locus YOR290C, strain snf2, stronger effect = lower value 0.932 | locus YOR316C, strain cot1, stronger effect = lower value 0.981 | locus YPL106C, strain sse1, stronger effect = lower value 1.14 | locus YPL240C, strain hsp82, stronger effect = lower value 0.936 | locus YPL256C, strain CLN2, stronger effect = lower value 0.887 | locus YPR119W, strain clb2, stronger effect = lower value 1.01 | locus YPR141C, strain kar3, stronger effect = lower value 1 | locus YPR167C, strain met16, stronger effect = lower value 0.921 | strain wtn01, stronger effect = lower value 0.944
active: locus YAL021C, strain ccr4, stronger effect = lower value 0.737 | locus YBR009C, strain hhf1, stronger effect = lower value 0.79 | locus YBR021W, strain FUR4, stronger effect = lower value 0.781 | locus YCL011C, strain gbp2, stronger effect = lower value 0.86 | locus YDL035C, strain GPR1, stronger effect = lower value 0.787 | locus YDL192W, strain arf1, stronger effect = lower value 0.866 | locus YDR137W, strain rgp1, stronger effect = lower value 0.549 | locus YDR159W, strain sac3, stronger effect = lower value 0.799 | locus YDR162C, strain NBP2, stronger effect = lower value 0.408 | locus YDR195W, strain ref2 1.28 [resistant] | locus YDR318W, strain mcm21, stronger effect = lower value 0.895 | locus YDR388W, stronger effect = lower value 0.86 | locus YDR392W, strain spt3, stronger effect = lower value 0.495 | locus YDR502C, strain sam2, stronger effect = lower value 0.835 | locus YEL003W, strain gim4, stronger effect = lower value 0.774 | locus YER155C, strain BEM2 (second series), stronger effect = lower value 0.753 | locus YGL173C, strain kem1, stronger effect = lower value 0.821 | locus YGL240W, strain doc1, stronger effect = lower value 0.768 | locus YGR135W, strain pre9, stronger effect = lower value 0.856 | locus YGR252W, strain gcn5, stronger effect = lower value 0.692 | locus YHR142W, strain chs7, stronger effect = lower value 0.803 | locus YIL066C, strain RNR3, stronger effect = lower value 0.795 | locus YJL095W, strain BCK1 (second series), stronger effect = lower value 0.632 | locus YJL129C, strain trk1, stronger effect = lower value 0.851 | locus YJL164C, strain tpk1, stronger effect = lower value 0.847 | locus YJL166W, strain qcr8, stronger effect = lower value 0.815 | locus YJL187C, strain SWE1, stronger effect = lower value 0.923 | locus YKR001C, strain vps1, stronger effect = lower value 0.86 | locus YLL026W, stronger effect = lower value 0.928 | locus YLR027C, strain aat2, stronger effect = lower value 0.875 | locus YLR039C, strain RIC1, stronger effect = lower value 0.504 | locus YLR221C, strain rsa3, stronger effect = lower value 0.796 | locus YLR262C, strain YPT6 (second series), stronger effect = lower value 0.471 | locus YLR262C, strain YPT6, stronger effect = lower value 0.487 | locus YLR320W, strain mms22, stronger effect = lower value 0.595 | locus YLR342W, strain FKS1 (second series), stronger effect = lower value 0.718 | locus YLR418C, strain cdc73, stronger effect = lower value 0.701 | locus YML032C, strain rad52, stronger effect = lower value 0.82 | locus YML120C, strain ndi1, stronger effect = lower value 0.853 | locus YMR058W, strain fet3, stronger effect = lower value 0.872 | locus YMR205C, strain PFK2, stronger effect = lower value 0.726 | locus YMR223W, strain ubp8, stronger effect = lower value 0.864 | locus YNL071W, strain lat1, stronger effect = lower value 0.563 | locus YNL250W, strain rad50, stronger effect = lower value 0.894 | locus YNL271C, strain bni1, stronger effect = lower value 0.893 | locus YNL298W, strain CLA4, stronger effect = lower value 0.821 | locus YNL307C, strain MCK1, stronger effect = lower value 0.723 | locus YNR052C, strain pop2, stronger effect = lower value 0.648 | locus YOL006C, strain TOP1, stronger effect = lower value 0.529 | locus YOR001W, strain rrp6, stronger effect = lower value 0.833 | locus YOR106W, strain vam3, stronger effect = lower value 0.766 | locus YOR184W, strain ser1, stronger effect = lower value 0.658 | locus YOR270C, strain vph1, stronger effect = lower value 0.634 | locus YPL051W, strain arl3, stronger effect = lower value 0.865 | locus YPL078C, strain atp4, stronger effect = lower value 0.886 | locus YPR163C, strain tif3, stronger effect = lower value 0.884
